Measurements reported in ChEMBL document CHEMBL3988442, “University of Dundee, Small-Polar-MMV Screening Library” (2021).
For some assays here: Potency and affinity values are given separately.

Tests used:
Design in all cases: scale not given: direction of the effect not stated beside the values
[1] = target: Protein translocase subunit SecA (Escherichia coli (strain K12)) (UniProt P10408); test: Assay to Identify E. coli SecA ATPase Inhibitors; assay type: functional; conditions: 30 µM
[2] = target: T1, Ubiquitin-activating enzyme e1, putative (Leishmania donovani (strain BPK282A1)) (UniProt E9BSI1); test: Leishmania donovani Ubiquitin Activating Enzyme (LdE1); assay type: functional; conditions: 30 µM
T1 sequence (whole entry): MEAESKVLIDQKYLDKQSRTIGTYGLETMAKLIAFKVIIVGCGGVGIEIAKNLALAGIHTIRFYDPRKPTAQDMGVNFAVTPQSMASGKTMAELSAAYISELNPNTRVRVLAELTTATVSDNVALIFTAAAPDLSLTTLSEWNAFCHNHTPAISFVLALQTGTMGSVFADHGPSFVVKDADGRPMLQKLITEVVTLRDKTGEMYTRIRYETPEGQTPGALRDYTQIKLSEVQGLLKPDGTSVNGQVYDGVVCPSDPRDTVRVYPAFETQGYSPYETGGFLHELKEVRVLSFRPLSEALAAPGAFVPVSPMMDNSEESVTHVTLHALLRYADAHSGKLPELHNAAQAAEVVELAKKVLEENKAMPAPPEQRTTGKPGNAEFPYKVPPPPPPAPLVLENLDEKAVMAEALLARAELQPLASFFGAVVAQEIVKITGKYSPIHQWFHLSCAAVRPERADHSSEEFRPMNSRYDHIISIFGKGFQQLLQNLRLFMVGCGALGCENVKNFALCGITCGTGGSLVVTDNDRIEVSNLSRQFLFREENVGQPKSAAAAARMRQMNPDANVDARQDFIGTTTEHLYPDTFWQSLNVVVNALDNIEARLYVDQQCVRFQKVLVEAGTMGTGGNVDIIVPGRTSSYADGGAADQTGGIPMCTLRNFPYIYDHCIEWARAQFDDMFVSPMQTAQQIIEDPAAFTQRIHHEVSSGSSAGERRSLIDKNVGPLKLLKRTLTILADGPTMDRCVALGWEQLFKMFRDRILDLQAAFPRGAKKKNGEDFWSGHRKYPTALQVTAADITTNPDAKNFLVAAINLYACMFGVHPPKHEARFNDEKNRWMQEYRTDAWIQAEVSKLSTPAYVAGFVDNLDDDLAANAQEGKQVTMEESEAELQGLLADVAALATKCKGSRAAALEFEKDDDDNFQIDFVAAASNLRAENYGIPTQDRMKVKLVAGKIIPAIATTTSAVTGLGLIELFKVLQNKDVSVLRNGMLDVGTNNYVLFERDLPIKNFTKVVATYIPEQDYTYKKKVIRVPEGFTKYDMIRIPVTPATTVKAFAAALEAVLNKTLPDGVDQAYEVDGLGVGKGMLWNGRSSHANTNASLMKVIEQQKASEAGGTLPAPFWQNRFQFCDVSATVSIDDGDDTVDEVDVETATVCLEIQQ

[3] = target: AMP-activated protein kinase, AMPK (Homo sapiens) (UniProt P54646+O43741+P54619+Q9UGJ0+Q9Y478+Q13131+Q9UGI9); test: AMP-dependent Kinase enzyme assay. An in vitro enzyme assay that detects ADP turnover that is directly proportional to AMPK activity. This uses naive AMPK that is activated during the assay with MK-8722; assay type: functional; conditions: 30 µM
[4] = target: Sialic acid-binding Ig-like lectin 9 (Homo sapiens) (UniProt Q9Y336); test: Hs-Siglec9 ALPHAscreen SOP 20170721; conditions: 10 µM
Sialic acid-binding Ig-like lectin 9 (Homo sapiens), sequence (Q9Y336 whole entry): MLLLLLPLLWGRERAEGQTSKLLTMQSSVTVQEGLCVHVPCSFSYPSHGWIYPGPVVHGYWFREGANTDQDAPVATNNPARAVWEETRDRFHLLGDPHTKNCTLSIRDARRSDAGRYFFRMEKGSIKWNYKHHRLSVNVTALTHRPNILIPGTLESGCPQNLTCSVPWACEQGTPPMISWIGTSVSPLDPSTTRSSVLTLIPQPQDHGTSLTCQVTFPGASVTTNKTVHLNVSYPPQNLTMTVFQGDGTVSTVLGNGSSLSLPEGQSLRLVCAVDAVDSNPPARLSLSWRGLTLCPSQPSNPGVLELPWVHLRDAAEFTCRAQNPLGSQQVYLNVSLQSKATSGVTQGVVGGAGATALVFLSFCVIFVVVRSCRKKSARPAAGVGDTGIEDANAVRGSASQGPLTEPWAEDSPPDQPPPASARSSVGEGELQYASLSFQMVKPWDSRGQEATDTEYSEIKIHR

Trypanosoma cruzi = test: Trypanosoma cruzi phosphomannomutase and mannose-1-phosphate guanylyltransferase assay; assay type: functional; conditions: 10 µM
[5] = target: T2, Arginase-2, mitochondrial (Homo sapiens) (UniProt P78540); test: in vitro enzyme assay to detect the production of urea directly proportional to the activity of Arginase II; assay type: functional; conditions: 33.3 µM; further: in the data most compounds retested in dose-response had high values
T2 sequence (whole entry): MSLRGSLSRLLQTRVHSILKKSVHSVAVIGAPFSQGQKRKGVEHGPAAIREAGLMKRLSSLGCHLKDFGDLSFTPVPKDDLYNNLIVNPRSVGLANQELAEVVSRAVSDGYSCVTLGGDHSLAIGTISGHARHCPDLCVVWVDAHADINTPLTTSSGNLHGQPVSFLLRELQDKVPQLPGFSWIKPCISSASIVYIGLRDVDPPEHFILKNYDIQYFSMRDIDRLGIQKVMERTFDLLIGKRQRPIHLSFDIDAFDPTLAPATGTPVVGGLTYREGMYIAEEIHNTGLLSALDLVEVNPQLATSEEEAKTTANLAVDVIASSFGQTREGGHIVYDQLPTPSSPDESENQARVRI

[6] = target: T3, Proteasome subunit beta (Trypanosoma cruzi) (UniProt O96673); test: Trypanosoma cruzi proteasome chymotrypsin-like activity (TcProtChymo) assay.; further: in the data most compounds retested in dose-response had high values; assay type: functional; conditions: 9.37 µM
T3 sequence (whole entry): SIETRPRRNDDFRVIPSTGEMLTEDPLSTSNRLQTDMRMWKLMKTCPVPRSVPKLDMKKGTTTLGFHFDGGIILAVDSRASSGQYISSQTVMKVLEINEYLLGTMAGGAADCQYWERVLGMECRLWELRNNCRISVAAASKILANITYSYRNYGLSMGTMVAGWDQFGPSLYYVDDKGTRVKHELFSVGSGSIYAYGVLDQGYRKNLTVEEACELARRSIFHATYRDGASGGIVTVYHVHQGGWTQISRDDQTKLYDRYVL

Homo sapiens = species: Homo sapiens; test: To identify inhibition of the IFN signalling (Jak-Stat) pathway via expression of an eGFP reporter gene under the control of an IFN-stimulated response element (ISRE) containing MxA promoter.; assay type: functional; conditions: 30 µM
[7] = target: T4, Tyrosyl-tRNA synthetase, putative (Trypanosoma cruzi (strain CL Brener)) (UniProt Q4DSP6); test: Trypanosoma cruzi tyrosyl tRNA synthetase (TcYRS) _High Tyrosine SOP; assay type: functional; conditions: 30 µM; further: in the data most compounds retested in dose-response had high values
T4 sequence (whole entry): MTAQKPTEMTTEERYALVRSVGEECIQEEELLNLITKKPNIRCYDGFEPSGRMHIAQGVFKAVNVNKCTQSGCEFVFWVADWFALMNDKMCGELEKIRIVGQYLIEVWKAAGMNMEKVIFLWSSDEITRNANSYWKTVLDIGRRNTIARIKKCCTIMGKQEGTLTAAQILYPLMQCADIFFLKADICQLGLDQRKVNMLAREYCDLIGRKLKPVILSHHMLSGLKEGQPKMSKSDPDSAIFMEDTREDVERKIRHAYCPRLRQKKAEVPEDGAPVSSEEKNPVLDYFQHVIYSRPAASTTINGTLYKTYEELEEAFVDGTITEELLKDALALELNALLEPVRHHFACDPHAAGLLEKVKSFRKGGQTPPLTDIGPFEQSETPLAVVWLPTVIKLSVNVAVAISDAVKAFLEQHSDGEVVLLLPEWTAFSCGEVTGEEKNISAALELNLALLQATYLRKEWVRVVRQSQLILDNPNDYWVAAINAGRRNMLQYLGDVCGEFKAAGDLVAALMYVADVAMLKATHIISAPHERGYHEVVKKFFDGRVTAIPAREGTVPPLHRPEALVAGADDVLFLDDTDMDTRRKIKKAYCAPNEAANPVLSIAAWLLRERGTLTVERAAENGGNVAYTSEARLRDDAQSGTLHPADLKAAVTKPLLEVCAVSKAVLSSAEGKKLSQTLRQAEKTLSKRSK

[8] = target: T4, Tyrosyl-tRNA synthetase, putative (Trypanosoma cruzi (strain CL Brener)); test: Trypanosoma cruzi tyrosyl tRNA synthetase (TcYRS) SOP; assay type: functional; conditions: 30 µM
[9] = target: Chromo domain-containing protein 1 (Saccharomyces cerevisiae (strain ATCC 204508 / S288c) (Baker's yeast)) (UniProt P32657); test: ScCHD-1 Enzyme Inhibition Assay; assay type: functional; conditions: 30 µM; further: in the data most compounds retested in dose-response had high values
Chromo domain-containing protein 1 (Saccharomyces cerevisiae (strain ATCC 204508 / S288c) (Baker's yeast)), sequence (P32657 whole entry, the tested form may be a part): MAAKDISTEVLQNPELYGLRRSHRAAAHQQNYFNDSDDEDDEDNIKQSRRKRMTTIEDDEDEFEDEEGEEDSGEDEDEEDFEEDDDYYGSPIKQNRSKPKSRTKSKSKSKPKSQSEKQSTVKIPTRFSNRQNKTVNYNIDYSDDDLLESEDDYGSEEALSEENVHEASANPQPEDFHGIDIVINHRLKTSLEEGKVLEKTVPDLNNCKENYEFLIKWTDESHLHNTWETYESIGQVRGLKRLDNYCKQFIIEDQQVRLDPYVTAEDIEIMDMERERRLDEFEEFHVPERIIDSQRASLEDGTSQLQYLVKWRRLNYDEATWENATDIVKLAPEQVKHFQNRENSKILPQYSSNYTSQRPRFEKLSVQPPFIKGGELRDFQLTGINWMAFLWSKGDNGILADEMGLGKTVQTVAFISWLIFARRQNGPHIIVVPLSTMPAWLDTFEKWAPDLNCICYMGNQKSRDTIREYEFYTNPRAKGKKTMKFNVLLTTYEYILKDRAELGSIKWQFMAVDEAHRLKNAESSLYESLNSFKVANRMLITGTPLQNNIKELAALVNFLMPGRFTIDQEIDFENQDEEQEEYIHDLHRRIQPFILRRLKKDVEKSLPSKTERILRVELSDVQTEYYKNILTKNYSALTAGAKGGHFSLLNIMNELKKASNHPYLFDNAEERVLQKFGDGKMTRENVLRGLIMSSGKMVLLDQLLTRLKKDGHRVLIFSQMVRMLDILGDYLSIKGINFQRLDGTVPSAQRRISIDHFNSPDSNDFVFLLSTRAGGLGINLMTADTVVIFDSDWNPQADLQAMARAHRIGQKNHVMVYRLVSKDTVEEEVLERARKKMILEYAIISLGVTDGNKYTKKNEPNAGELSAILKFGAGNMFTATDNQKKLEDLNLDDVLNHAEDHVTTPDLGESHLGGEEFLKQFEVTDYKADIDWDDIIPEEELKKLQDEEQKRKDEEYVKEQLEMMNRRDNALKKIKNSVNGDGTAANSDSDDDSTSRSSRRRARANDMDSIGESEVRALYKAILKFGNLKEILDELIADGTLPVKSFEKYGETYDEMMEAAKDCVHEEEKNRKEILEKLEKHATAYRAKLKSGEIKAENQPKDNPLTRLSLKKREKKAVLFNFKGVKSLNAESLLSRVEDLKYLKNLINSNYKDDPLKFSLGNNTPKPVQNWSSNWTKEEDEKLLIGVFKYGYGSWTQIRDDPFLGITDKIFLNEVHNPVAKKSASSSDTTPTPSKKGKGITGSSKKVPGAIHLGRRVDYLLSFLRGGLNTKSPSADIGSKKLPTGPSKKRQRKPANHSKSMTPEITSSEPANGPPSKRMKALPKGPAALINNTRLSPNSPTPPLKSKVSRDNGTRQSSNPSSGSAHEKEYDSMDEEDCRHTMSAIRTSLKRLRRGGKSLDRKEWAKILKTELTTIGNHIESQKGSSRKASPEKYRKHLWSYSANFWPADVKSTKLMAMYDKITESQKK

Protein translocase subunit SecA (Escherichia coli (strain K12)), sequence (P10408 whole entry): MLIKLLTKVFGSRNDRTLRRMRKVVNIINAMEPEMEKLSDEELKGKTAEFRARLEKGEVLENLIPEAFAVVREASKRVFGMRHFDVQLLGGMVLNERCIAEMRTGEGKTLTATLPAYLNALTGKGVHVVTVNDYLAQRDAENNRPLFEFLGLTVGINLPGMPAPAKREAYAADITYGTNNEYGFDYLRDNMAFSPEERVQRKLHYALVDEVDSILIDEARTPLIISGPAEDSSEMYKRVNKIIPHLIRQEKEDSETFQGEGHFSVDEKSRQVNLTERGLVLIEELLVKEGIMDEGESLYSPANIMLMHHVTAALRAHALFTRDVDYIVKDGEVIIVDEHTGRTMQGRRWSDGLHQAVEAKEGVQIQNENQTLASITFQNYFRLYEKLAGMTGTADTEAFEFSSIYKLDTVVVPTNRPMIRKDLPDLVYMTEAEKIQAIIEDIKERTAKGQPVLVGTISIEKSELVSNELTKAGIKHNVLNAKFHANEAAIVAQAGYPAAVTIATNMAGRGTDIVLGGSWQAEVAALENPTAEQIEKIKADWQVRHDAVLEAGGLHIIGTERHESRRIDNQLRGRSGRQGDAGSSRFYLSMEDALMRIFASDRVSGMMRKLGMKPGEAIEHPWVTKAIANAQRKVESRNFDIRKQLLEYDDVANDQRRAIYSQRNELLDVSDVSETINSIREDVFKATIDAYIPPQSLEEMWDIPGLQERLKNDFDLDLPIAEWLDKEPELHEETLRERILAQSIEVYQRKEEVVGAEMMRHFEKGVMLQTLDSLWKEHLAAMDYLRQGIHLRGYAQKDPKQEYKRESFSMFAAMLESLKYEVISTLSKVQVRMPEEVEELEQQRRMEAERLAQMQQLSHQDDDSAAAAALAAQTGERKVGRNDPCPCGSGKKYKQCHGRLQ

Row | Structure (SMILES) | Percent Effect [1] | Percent Effect [2] | Percent Effect [3] | Percent Effect [4] | Percent Effect (Trypanosoma cruzi) | Percent Effect [5] | Percent Effect [6] | Percent Effect (Homo sapiens) | Percent Effect [7] | Percent Effect [8] | Percent Effect [9]
1 | CN1CC(C(=O)NC(C)(C)C)CC1=O (configuration not stated) | -3.04% | -5.48% | -0.441% | -0.584% | -0.595% | -3.59% | 3% | -7.57% | 2.08% | 8.64% | 6.01%
2 | CC(C)N1CCC(NCc2cccnc2N(C)Cc2ccccc2)CC1 | -6.5% | 5.33% | -5.44% | 0.0952% | 0.0974% | 1.04% | 4.01% | -2.28% | 1.64% | 6.17% | -5.77%
3 | O=C(c1ccc(N2CCCC2)nn1)N1CCCC(n2cccn2)C1 (configuration not stated) | -6.6% | 10.5% | -3% | -5.01% | -6.44% | 5.4% | 5.33% | -4.4% | 4.43% | 3.7% | 1.12%
4 | COCCC(=O)N1CC[C@@H]2O[C@@H](C)C[C@H]2C1 | -6.08% | 8% | 0.716% | 0.473% | 2.36% | -3.96% | 6.61% | 15.7% | 6.38% | 11.5% | -7.49%
5 | COc1cc(CNC(=O)c2c(C)noc2C(C)C)ccn1 | -2.87% | 26% | -8.18% | 3.15% | 3.75% | 3.92% | 10.8% | 9.63% | 10.7% | 21.9% | -10.2%
6 | CC1CN=C(N2CCN(C(=O)Nc3nc(-c4ccccc4)ns3)CC2)S1 (configuration not stated) | -9.42% | -5.41% | 7.75% | -5.9% | -2.25% | -3.23% | 3.35% | 38.4% | -2.15% | -6.17% | -0.289%
7 | CC(=O)N1CCCC1C(=O)NCCOc1cc(C)cc(C)c1 (configuration not stated) | -7.33% | 7.79% | -4.76% | 10.6% | 3.37% | -5.34% | -7.43% | -4.36% | 6.8% | 12.2% | -4.02%
8 | Cc1cnn(C2CCCN(C(=O)c3ccnc(N(C)C)c3)C2)c1 (configuration not stated) | -0.378% | 19% | -4.04% | -2.57% | -1.54% | 0.645% | 10.3% | 19.4% | 1.04% | 5.06% | -31.1%
9 | CN1CCN(C(=O)c2cncc(CC3CCCN(C)C3)c2)CC1 (configuration not stated) | -3.41% | 9.46% | 5.47% | 12% | -8.3% | -7.66% | 12% | 15.9% | 1.07% | 1.3% | -9.97%
10 | COCCNS(=O)(=O)c1ccc2c(c1)CCN(C(=O)c1cncn1C)C2 | -1.62% | 6.94% | -17.1% | 2.73% | -1.46% | 6.62% | 22.1% | 6.15% | 7.37% | 10.3% | -2.12%
11 | Cc1nc(C)n(CC2CCCN(c3ncnc4ccsc34)C2)n1 (configuration not stated) | -0.224% | 10.8% | 4.37% | -5.33% | -7.08% | 1.2% | 14.2% | 73.4% | 6.4% | 16.1% | -6.75%
12 | Cc1cn2c(n1)CCC(NC(=O)c1ccc(CS(C)(=O)=O)cc1)C2 (configuration not stated) | -7.39% | 13.2% | -4.52% | 4.15% | 7.71% | -3.06% | 4.68% | -9.1% | 5.39% | 12.2% | -9.28%
13 | CN(C)c1ncccc1CNC(=O)N1CCCC1CN1CCCCC1 (configuration not stated) | -3.1% | 23.4% | -3.23% | 0.716% | -2.25% | -0.356% | 9.63% | 3.33% | 7.77% | 14.6% | -9.2%
14 | CCOc1ncccc1C(=O)NCCN(CC)C1CC1 | -6.27% | 3.8% | 1.07% | -1.89% | -0.103% | 5.38% | 8.75% | 5.7% | 1.04% | 0% | -23.1%
15 | Cc1ccc(C)c(OC2CCN(C(=O)c3ccc(C)[nH]c3=O)CC2)c1 | -3.58% | 15.8% | -5.18% | 6.14% | 8.84% | 1.53% | 10.9% | 11.6% | 5.39% | 12.2% | -11.4%
16 | Cc1cc(C)n(C2CCCN(C(=O)CCNS(C)(=O)=O)C2)n1 (configuration not stated) | 2.69% | -6.33% | -12.4% | -1.59% | -0.103% | 7.53% | 8.58% | 12.6% | 2.08% | 7.59% | -22.7%
17 | Oc1ccc(N2CCN(Cc3cc4c(cc3Br)OCCO4)CC2)cc1 | -0.859% | -9.72% | 44.8% | 3.01% | -1.07% | -2.21% | 13.2% | 27.4% | 9.47% | 10.3% | -3.02%
18 | CN(Cc1ccccc1)C1COC2(CCN(Cc3nccs3)CC2)C1 (configuration not stated) | -6.64% | 13.3% | -9.84% | 1.43% | 3.09% | -51.1% | 4.79% | -4.42% | 4.17% | 7.5% | -9.89%
19 | CCCc1nc(NCCCO)c2c(n1)c(C)nn2CC | -3.3% | 6.67% | 9.08% | 11.8% | -1.38% | -9.33% | 14.2% | 12.4% | 8.47% | 12.8% | -10.1%
20 | CS(=O)(=O)NCCCNC(=O)c1cccnc1O | -3.07% | 0% | -3.83% | -4.12% | 1.76% | 1.25% | 16.6% | 6.15% | 7.92% | 8.54% | -4.62%
21 | CCOc1cccc(C(=O)N2CCN(c3nccc(OC)n3)CC2)c1 | -7.2% | 5.26% | 10.4% | -5.48% | -7% | 1.8% | 6.51% | 16.4% | -1.48% | 1.24% | -2.73%
22 | CC(=O)NCC(=O)N1CCn2cc(CN3CCN(C)CC3)nc2C1 | -4.28% | 10.4% | -0.0716% | 14.9% | 7.57% | -1.38% | 6.16% | 9.49% | 8.6% | 16.1% | -0.16%
